In PubChem BioAssay (NCATS):
Records with an inconclusive call do not appear. Entries that show only a call come without a potency. Activity calls are given as the source filed them. Calls follow the shape of the dose curve; as a rule, active = well fitted inhibition curve with a large enough effect; inconclusive = small, poorly fitted or top-dose-only effect; inactive = flat fitted curve, though single readings scatter.

Columns and labels:
Assay in all cases: qHTS profiling for inhibitors of Plasmodium falciparum proliferation (AID 504749); also: nearly all actives have a fitted effect of over 60% in size
Conditions in all cases: P. falciparum in erythrocytes, SYBR Green DNA, 72 h; series mostly up to 28.7 µM
CP286 = system: CP286
Outline: (§1)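 SYBR Green fluorescence of parasite DNA, read after lysis and overnight dark incubation, measured growth over 72 h in erythrocyte culture at 0.3% parasitemia and 2.5% hematocrit. Data normalised to DMSO and 0.29 uM artemisinin, with plate-drift correction.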

CP291 = system: CP291
Outline: as §1

CP297 = system: CP297
Outline: as §1

CP305 = system: CP305
Outline: as §1

CP315 = system: CP315
Outline: as §1

CP325 = system: CP325
Outline: as §1

CP329 = system: CP329
Outline: as §1

DIV30 = system: DIV30
Outline: as §1

ECU = system: ECU
Outline: as §1

FAB9 = system: FAB9
Outline: as §1

HB3 = system: HB3
Outline: as §1

ICS = system: ICS
Outline: as §1

N140 = system: N140
Outline: as §1

CP335 = system: CP335
Outline: as §1

DIV14 = system: DIV14
Outline: as §1

DIV17 = system: DIV17
Outline: as §1

Dd2 = system: Dd2
Outline: as §1

GB4 = system: GB4
Outline: as §1

JCK = system: JCK
Outline: as §1

DFO2036 = system: DFO2036
Outline: as §1
Potency is read from the fitted curve at half-maximal effect.

Structure (SMILES)	Potency (CP286)	Potency (CP291)	Potency (CP297)	Potency (CP305)	Potency (CP315)	Potency (CP325)	Potency (CP329)	Potency (DIV30)	Potency (ECU)	Potency (FAB9)	Potency (HB3)	Potency (ICS)	Potency (N140)	Potency (CP335)	Potency (DIV14)	Potency (DIV17)	Potency (Dd2)	Potency (GB4)	Potency (JCK)	Potency (DFO2036)
CN(Cc1cnc2nc(N)nc(N)c2n1)c1ccc(C(=O)N[C@@H](CCC(=O)O)C(=O)O)cc1	0.158 µM (active)	inactive	inactive	inactive	inactive	inactive	inactive	inactive	0.112 µM (active)	0.0316 µM (active)	0.141 µM (active)	0.112 µM (active)	inactive							
O=C(Nc1ccc([N+](=O)[O-])cc1Cl)c1cc(Cl)ccc1O	1.78 µM (active)	1.2 µM (active)	8.49 µM (active)	2.13 µM (active)					1 µM (active)	inactive		0.631 µM (active)	0.631 µM (active)	1.51 µM (active)	1.07 µM (active)	1.2 µM (active)	0.891 µM (active)	1.35 µM (active)	inactive	
O=C(c1ccc(OCCN2CCCCC2)cc1)c1c(-c2ccc(O)cc2)sc2cc(O)ccc12	3.55 µM (active)		12 µM (active)		19 µM (active)						7.08 µM (active)	2 µM (active)	11.2 µM (active)	6.75 µM (active)	12 µM (active)	15.1 µM (active)	14.1 µM (active)	8.49 µM (active)		
O=c1[nH]cc(F)c(=O)[nH]1										inactive								12 µM (active)	inactive	inactive
Clc1ccc(C(c2ccccc2Cl)C(Cl)Cl)cc1 (centres undefined)		inactive			inactive	inactive			inactive	inactive	inactive		inactive				inactive		inactive	inactive
COc1nc(C)nc(Cl)c1NC1=NCCN1	inactive	inactive		inactive	inactive	inactive	inactive	inactive	inactive	inactive	inactive	inactive	inactive	inactive	inactive	inactive	inactive	inactive	inactive	inactive
CN(C)CCOC(c1ccccc1)c1ccccc1					inactive		inactive		inactive	inactive	inactive			inactive					inactive	inactive
CC(COc1ccccc1)N(CCCl)Cc1ccccc1 (centres undefined)				inactive	inactive	inactive				inactive	inactive	11.2 µM (active)				6.01 µM (active)			inactive	inactive
CC#C[C@]1(O)CC[C@H]2[C@@H]3CCC4=CC(=O)CCC4=C3[C@@H](c3ccc(N(C)C)cc3)C[C@@]21C		16.9 µM (active)	12 µM (active)	12 µM (active)				15.1 µM (active)	8.91 µM (active)		12.6 µM (active)	4.47 µM (active)	8.91 µM (active)	13.5 µM (active)	12 µM (active)	8.49 µM (active)	12.6 µM (active)	15.1 µM (active)		
O=C(c1ccc(F)cc1)C1CCN(CCn2c(=O)[nH]c3ccccc3c2=O)CC1			inactive		inactive	inactive	inactive	inactive	inactive	inactive	inactive	inactive	inactive	inactive				inactive	inactive	inactive
Nc1nc2c(ncn2COC(CO)CO)c(=O)[nH]1	inactive	inactive		inactive	inactive	inactive	inactive	inactive	inactive	inactive	inactive	inactive	inactive	inactive	inactive	inactive	inactive	inactive	inactive	inactive
